Screening data from PubChem BioAssay.
Hits are enriched below; roughly 4.3% of the tested compounds scored in any of these assays.
Giardia killer – kills Giardia lamblia | Giardia lamblia trophozoite viability | activity change, % at 7.66 µM, hits read low | 0.15% of 340,000 active | AID 540267; in the data active = activity change below about -80%; inconclusive = between about -30% and that limit;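 note: parasites exposed to compound for two days anaerobically before the ATP read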
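Giardia lamblia trophozoites (100 cells/well) were incubated with compounds for 48 h at 37 deg C under anaerobic conditions. Viability was read as ATP content by one-step luminescence after 15-30 min at room temperature.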
SW480 rerep – DNA re-replication induction in SW480 cells; SW480 DNA re-replication, Hoechst DNA content imaging, 48 h; Potency, µM (series often up to 46.1 µM), usual class: activators; 1.8% of 340,000 active; AID 624297; note: nearly all actives have a fitted effect of over 55% in size
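Quantitative HTS format with DMSO vehicle controls; 48 hr drug incubation at 37 C, then 40 min Hoechst staining and scanning imager measurement at 405 nm excitation.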
uPA surface inh – cell surface uPA generation inhibition; 0.31% of 330,000 active; Potency, µM (top dose mostly 38.3 µM), hits mostly inhibitors; cell surface uPA generation assay, qHTS; AID 540303; active = well fitted inhibition curve with a large enough effect; inconclusive = small, poorly fitted or top-dose-only effect; inactive = no such curve, though single readings can be large or run the other way; tested in mouse RAW 264.7 cells; note: nearly all actives have a fitted effect of over 55% in size
MCF10A rereplic – induces DNA re-replication in MCF 10a normal breast cells. Potency, µM (series often up to 46.1 µM), usual class: activators. AID 624296. 2.9% of 350,000 active. MCF 10A DNA re-replication, Hoechst nuclear intensity, 48 h; note: nearly all actives have a fitted effect of over 50% in size
Each line names hits and unclear results; the compound was inactive in the other large screens. Unless noted, calls come from the whole dose curve; as a rule, active = well fitted activation curve with a large enough effect; inconclusive = small, poorly fitted or top-dose-only effect; inactive = no such curve, though single readings can be large or run the other way.

C[C@@H](C(=O)Nc1ccc2ccccc2c1)[C@H]1C[C@]1(C)[C@H](N)c1ccccc1	none (no result: SW480 rerep, uPA surface inh, MCF10A rereplic)
CC1(C)CC(=O)C=C(Nc2ccc([N+](=O)[O-])cc2)C1	none
CCOC(=O)[C@H]1[C@H]2COc3ccc(Br)cc3[C@@H]2N2C(=O)CN(Cc3ccccc3)C(=O)[C@@]12C	none
c1ccc(-c2ccc(OCCCNC3CCCC3)cc2)cc1	SW480 rerep inconclusive, MCF10A rereplic 6.5µM
COc1ccc(C(=O)c2c(C(F)(F)F)oc3c2C(=O)c2ccccc2C3=O)cc1OC	SW480 rerep 0.73µM, MCF10A rereplic inconclusive
CCCCNS(=O)(=O)CCNCc1ccco1	none
Cc1cccc(-n2ncc3c(N4CCOCC4)ncnc32)c1	Giardia killer inconclusive, uPA surface inh 0.79µM
COC(=O)c1c(C)oc2ccc(N(C(=O)c3ccncc3)S(=O)(=O)c3ccc(C)cc3)cc12	SW480 rerep 6.5µM, MCF10A rereplic inconclusive
O=C(C[C@@H]1C/C=C/CC[C@H](Cc2ccc(F)cc2)C(=O)OC[C@@H](Cc2ccccc2)NC1=O)N[C@H](CO)Cc1ccccc1	SW480 rerep inconclusive, uPA surface inh inconclusive, MCF10A rereplic 7.3µM
COc1cccc(CN=c2c([N+](=O)[O-])nn(-c3ccccc3C)n2O)c1	Giardia killer -109
COc1ccccc1C(=O)Nc1nc2cc3c(cc2s1)OCO3	none
O=C1Nc2ccc(Br)cc2C12NNc1ccccc1O2 (configuration not stated)	uPA surface inh inconclusive, MCF10A rereplic 23.1µM
Cc1cc(C)c(C#N)c(SCc2nc3ccccc3c(=O)[nH]2)n1	SW480 rerep inconclusive, MCF10A rereplic 10.3µM
COc1ccc(N(C(=O)c2snc(C(N)=O)c2N)C(C(=O)NCc2ccccc2)c2ccc(O)cc2)cc1 (configuration not stated)	MCF10A rereplic inconclusive
O=C(Nc1ccc(Cl)cc1Cl)c1ccc2c(c1)OCCO2	uPA surface inh 4.5µM
CCOC(=O)C1(Cc2cccc(OC)c2)CCN(Cc2cc(OC)ccc2OC)CC1	SW480 rerep 23µM, MCF10A rereplic inconclusive
Cn1c(N2CCN(C(c3ccccc3)c3ccccc3)CC2)nc2ccccc21	SW480 rerep inconclusive, MCF10A rereplic 23µM
COc1ccc(C2CC(=O)c3cnn(-c4nc(C)cc(C)n4)c3C2)cc1 (configuration not stated)	SW480 rerep inconclusive, uPA surface inh inconclusive, MCF10A rereplic 0.82µM
CCCCn1c(N)c(N(CCC(C)C)C(=O)C2CCN(C(=O)c3ccccc3C)CC2)c(=O)[nH]c1=O	none
CC1Cc2ccccc2N1S(=O)(=O)c1cnc(Cl)c(Cl)c1 (configuration not stated)	uPA surface inh inconclusive, MCF10A rereplic 15µM
COc1ccc(-c2ccc3c(c2)S(=O)(=O)c2cccc(C(=O)NC4CCCC4)c2C3=O)cc1OC	MCF10A rereplic inconclusive
CC(C)CCNC1=CC(=O)CC(c2ccccc2)C1 (configuration not stated)	SW480 rerep 18µM, MCF10A rereplic inconclusive
O=C(CCN1C(=O)c2ccccc2C1=O)C1=NN[C@@H]2C(=O)N(c3ccc4c(c3)OCCO4)C(=O)[C@H]12	none
Cc1ccc(NCC(=O)N/N=C/c2ccc(C(=O)O)cc2)cc1	none
CO/N=C/C(=N\Nc1ccccc1)C(=O)c1ccccc1	none
CN=C1C=CC(=C(c2ccc(N(C)C)cc2)c2ccc(N(C)C)cc2)C=C1	SW480 rerep inconclusive (no result: Giardia killer, uPA surface inh)
Nc1c(C(=O)c2ccccc2)sc2c1c(=O)[nH]c(=O)n2-c1ccccc1	none
Cc1ccc2nc(-c3ccc(NC(=O)CSc4nc(N)cc(=O)[nH]4)cc3)sc2c1	SW480 rerep 3.7µM
Cc1ccccc1OCC(=O)N/N=C/c1ccc2c(c1)OCCO2	SW480 rerep inconclusive, MCF10A rereplic 11.6µM
COc1ccc(-n2nc(C(=O)Nc3ccc4c(c3)OCO4)c3c4ccccc4n(C)c3c2=O)cc1	none
CC1CCN(CC(=O)N2CCCc3c2c(=O)oc2ccc(OCc4ccccc4)cc32)CC1	SW480 rerep inconclusive, MCF10A rereplic 11µM
Cc1ccsc1C(=O)C1CCCN(Cc2cccn2-c2ccc(Cl)cn2)C1 (configuration not stated)	SW480 rerep 18µM, uPA surface inh inconclusive, MCF10A rereplic inconclusive
CCCCn1c(/C=N/Nc2nc3ccccc3[nH]2)nc2ccccc21	SW480 rerep 8.2µM, MCF10A rereplic inconclusive
c1coc(-c2nnc(-c3ccco3)nn2)c1	SW480 rerep 4µM
CC(C)(C)c1ccc(-c2nc(SCC(=O)Nc3ccc(Cl)cc3)[nH]c(=O)c2C#N)cc1	none (no result: SW480 rerep, uPA surface inh, MCF10A rereplic)
COC(=O)c1cc(C#N)c(N2CC(C)OC(C)C2)nc1C (configuration not stated)	none
NC(=O)c1ccccc1NC(=O)COc1ccc2c(c1)OCO2	SW480 rerep inconclusive, MCF10A rereplic inconclusive
C(=C\c1ccccc1)/CSc1nnc(-c2ccccc2)n1Cc1ccco1	SW480 rerep 23µM, uPA surface inh inconclusive, MCF10A rereplic 5.2µM
CC1(C)C(=O)Nc2ccccc2N1C(=O)COC(=O)c1ccc(NC(N)=O)cc1	none
CCC(C)Sc1ccc([C@H]2N[C@@](C)(C(=O)OC)[C@H]3C(=O)N(CC)C(=O)[C@@H]23)cc1OC (some centres not stated)	none
COc1cc(/C=N/N=C/c2c[nH]c(=O)c(C#N)c2Nc2ccccc2)ccc1O	none
